Source: PubChem BioAssay (NCATS)
Inconclusive results are not listed. Activity calls are given as the source filed them. The call rests on the fitted dose curve.

What was measured:
[1] = qHTS drug screen for cell cycle checkpoint inhibitors in PARPi-resistant BRCA-mutant ovarian cancer cell lines. (AID 1963452); details: PEO1/OlaR viability, CellTiter-Glo luminescence, 96 h, stronger effect = lower value
In short: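 PEO1, PEO4 and PEO1/OlaR ovarian cancer cells, 600 per well, exposed 96 h at 37C to a dilution series. Viability read by CellTiter-Glo luminescence, normalized to DMSO and empty wells; activity summarized as Z-AUC.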

[2] = qHTS for identification of novel therapeutic agents for treatment of microphthalmiaassociated transcription factor (MiT) renal cell carcinoma (RCC) (AID 1963991); details: CellTiter-Glo, 48 h, stronger effect = lower value
In short: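 Three TFE3-fusion RCC lines (UOK109, UOK124, UOK145), 500 cells/well in complete medium, were treated with MIPE 4.0 compounds for 48 hours at 37 C. Viability was by CellTiter-Glo luminescence, normalized to DMSO (100%) and empty wells (0%); curves fitted over 11 concentrations.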

[3] = measured here: PEO1 parental Z-AUC
[4] = TFE3-RCC UOK109 viability, measured here: UOK109 Z-AUC
[5] = TFE3-RCC viability, measured here: UOK124 Z-AUC
[6] = TFE3-RCC viability, measured here: UOK145 Z-AUC

SMILES	Z-AUC [1]	Z-AUC [1, 3]	Z-AUC ([1]; measured here: PEO4 Z-AUC)	z-score [2, 4]	z-score [2, 5]	z-score [2, 6]
COc1cc2ncn(-c3cc(OCc4ccccc4S(C)(=O)=O)c(C#N)s3)c2cc1OC	0.942 (inactive)	0.779	0.362	–	–	–
CC(C)C[C@@H](C(=O)N[C@H](C(=O)OC1CCCC1)c1ccccc1)[C@H](O)C(=O)NO	-0.457 (inactive)	-0.511	-0.774	–	–	–
CCCCn1c(=O)n(Cc2ccccc2F)c(=O)c2[nH]c(Cc3ccc(NC(C)=O)cc3)nc21	-0.247 (inactive)	-0.269	0.0892	–	–	–
COc1ccc2c(c1)c(C1=C(c3c[nH]c4ccccc34)C(=O)NC1=O)cn2CCCN(C)C	-1.63 (inactive)	-0.951	-1.4	–	–	–
CN(C)CCOc1cc(-c2cn[nH]c2)ccc1NC(=O)C1COc2ccccc2O1 (stereo not drawn)	1.15 (inactive)	0.743	1.03	–	–	–
COC(=O)Nc1ccc(-c2nc(N3CCOCC3)c3cnn(C4CCN(C(=O)OC)CC4)c3n2)cc1	0.0604 (inactive)	-0.0911	-0.355	–	–	–
CN(C)N=Nc1nc[nH]c1C(N)=O	1.39 (inactive)	0.491	0.792	–	–	–
CC1CCN(c2cc(N3CCN(C)CC3)ccc2NC(=O)c2cc(C#N)c[nH]2)CC1	-1.13 (inactive)	-0.115	0.801	–	–	–
CCCCCCCCCCCCCC(=O)N[C@H](CO)[C@H](O)c1ccc([N+](=O)[O-])cc1	1.33 (inactive)	1.09	1.02	–	–	–
Nc1[nH]nc2nnc(-c3c(-c4ccccc4)nn4ccccc34)cc12	-0.433 (inactive)	0.0529	-0.206	–	–	–
Cc1ccc2c(c1)C(=O)[C@]1(O)CCN(c3ccccc3)C1=N2	1.54 (inactive)	1.18	1.07	–	–	–
CN1CCC(COc2cnc(-c3cccc(Cn4nc(-c5cccc(C#N)c5)ccc4=O)c3)nc2)CC1	-0.437 (inactive)	-0.363	-0.442	–	–	–
Cn1cc(-c2ccc3nnc(Sc4ccc5ncccc5c4)n3n2)cn1	1.3 (inactive)	1.65	1.9	–	–	–
CCOC(=O)c1c(CSc2ccccc2)n(C)c2cc(Br)c(O)c(CN(C)C)c12	0.838 (inactive)	0.193	0.129	–	–	–
COc1cc([C@@H]2c3cc4c(cc3[C@@H](O[C@@H]3O[C@@H]5CO[C@@H](C)O[C@@H]5[C@H](O)[C@@H]3O)[C@H]3COC(=O)[C@H]23)OCO4)cc(OC)c1O	-0.699 (inactive)	-1.32	-0.275	–	–	–
Cn1c(=O)c(Oc2ccc(F)cc2F)cc2cnc(NC3CCOCC3)nc21	1.26 (inactive)	1.1	1.01	–	–	–
NCc1c[nH]c(=S)n1[C@H]1CCc2c(F)cc(F)cc2C1	-0.555 (inactive)	-0.422	-0.786	–	–	–
Cc1ccccc1-n1c(Cn2nc(-c3cccc(O)c3)c3c(N)ncnc32)nc2cccc(C)c2c1=O	-1.13 (inactive)	-0.546	-0.912	–	–	–
O=S(=O)(O)c1ccc2cc(N=Nc3cc(S(=O)(=O)O)c4cccnc4c3O)ccc2c1	0.327 (inactive)	-0.476	0.158	–	–	–
O=C(NC[C@H](O)CO)c1ccncc1Nc1ccc(I)cc1F	-0.995 (inactive)	-0.351	-0.367	–	–	–
COc1ccc2nc3cc(Cl)ccc3c(Nc3cc(CN4CCCC4)c(O)c(CN4CCCC4)c3)c2n1	1.63 (inactive)	0.591	1.29	–	–	–

SMILES	Z-AUC [1]	Z-AUC [1, 3]	Z-AUC ([1]; measured here: PEO4 Z-AUC)	z-score [2, 4]	z-score [2, 5]	z-score [2, 6]
NS(=O)(=O)c1ccc(Nc2nc(OCC3CCCCC3)c3[nH]cnc3n2)cc1	-1.43 (inactive)	-0.91	-1.12	–	–	–
CSc1cccc(Nc2ncc3cc(-c4c(Cl)cccc4Cl)c(=O)n(C)c3n2)c1	0.438 (inactive)	0.39	0.318	–	–	–
CCc1cc(-c2n[nH]c(C)c2-c2ccc3c(c2)OCCO3)c(O)cc1O	0.644 (inactive)	0.497	0.316	–	–	–
CC(=O)Nc1cccc(-n2c(=O)n(C3CC3)c(=O)c3c(Nc4ccc(I)cc4F)n(C)c(=O)c(C)c32)c1	-0.972 (inactive)	-1.33	-1.07	–	–	–
CNc1nc(Nc2ccc(C(=O)N3CCOCC3)cc2OC)ncc1Cl	-0.915 (inactive)	-0.00443	0.143	0.622	-0.0223	0.626
O=C(c1ccc(C(=O)N2CCC(N3CCCC3)CC2)c(Nc2ccccc2)c1)N1CCC(N2CCCC2)CC1	0.276 (inactive)	0.308	0.42	0.9	1.07	0.591
CC1=C(C(=O)Nc2cc3cn[nH]c3cc2F)C(c2ccc(C(F)(F)F)cc2)CC(=O)N1 (stereo not drawn)	-0.362 (inactive)	-0.272	-0.273	0.673	0.25	0.771
Cc1cc(OCCCS(C)(=O)=O)cc(C)c1-c1cccc(COc2ccc3c(c2)OC[C@H]3CC(=O)O)c1	-0.127 (inactive)	0.128	0.794	0.542	0.159	0.614
N[C@@H](CC(=O)N1CCn2c(nnc2C(F)(F)F)C1)Cc1cc(F)c(F)cc1F	0.69 (inactive)	0.734	0.789	0.736	0.907	0.666
Cc1cnc(-c2cc(N3CCN(C(=O)CCS(C)(=O)=O)CC3)ncc2Cl)c(C)c1	0.449 (inactive)	1.67	1.63	–	–	–
COc1ccc(-c2nc3ccc(C4=NNC(=O)CC4C)cc3[nH]2)cc1 (stereo not drawn)	-0.406 (inactive)	-0.248	0.0118	0.403	0.3	0.145
C#CCN(C)CC1=Cc2ccccc2Oc2ccccc21	-0.343 (inactive)	-0.493	-0.09	-0.41	0.413	-1.17
C[C@H]1COC2=C1C(=O)C(=O)c1c2ccc2c1CCCC2(C)C	1.69 (inactive)	1.64	1.41	-0.0604	-0.0946	-0.271
CCCCC[C@H](O)C=C[C@H]1[C@H](O)CC(=O)[C@H]1CC=CCCCC(=O)O	1.09 (inactive)	0.516	0.73	1.12	0.597	0.962
CCC[C@H](N[C@@H](C)C(=O)N1[C@@H]2CCCC[C@H]2C[C@H]1C(=O)O)C(=O)OCC	-0.443 (inactive)	-0.451	-0.177	0.586	0.337	0.752
CCCCC(F)(F)[C@@]1(O)CC[C@H]2[C@H](CC(=O)[C@@H]2CCCCCCC(=O)O)O1	-0.514 (inactive)	0.401	0.738	0.852	0.425	0.602
CN1C(=O)C(Cc2c[nH]c3ccccc23)NC1=S (stereo not drawn)	-0.877 (inactive)	-0.326	-0.823	0.322	0.546	0.284
Cc1cc2c(cc1C1(c3ccc(C(=O)O)cn3)CC1)C(C)(C)CCC2(C)C	-0.226 (inactive)	0.647	0.601	1.13	-2.74	0.66
COc1nc(C)cnc1NS(=O)(=O)c1cccnc1-c1ccc(-c2nnco2)cc1	1.25 (inactive)	1.67	1.16	1.22	0.956	0.662
C[C@@H]1C[C@H]2[C@@H]3CCC4=CC(=O)C=C[C@]4(C)[C@@]3(F)[C@@H](O)C[C@]2(C)[C@@]1(O)C(=O)CO	0.337 (inactive)	1.75	0.58	0.745	0.108	-1.45
